# Screens from PubChem BioAssay.
# An excerpt weighted towards active compounds, which were near 2.2% of everything screened.
# IDH1 R132H inh = blocks human mutant IDH1 R132H enzyme; O75874; IDH1-R132H enzyme, NADPH consumption, diaphorase/resazurin fluorescence; Potency, µM (top dose mostly 76.6 µM), without a hit: top-dose activity change, negative = inhibition, actives largely listed as inhibitors; 390,000 compounds, 0.093% hits; AID 602179; note: potency is the fitted concentration of half-maximal effect; % is set by controls: 0 for no effect and ±100 for the full control effect; nearly all actives have a fitted effect of over 65% in size
# Target sequence (O75874 whole entry R132H, stated change not applied): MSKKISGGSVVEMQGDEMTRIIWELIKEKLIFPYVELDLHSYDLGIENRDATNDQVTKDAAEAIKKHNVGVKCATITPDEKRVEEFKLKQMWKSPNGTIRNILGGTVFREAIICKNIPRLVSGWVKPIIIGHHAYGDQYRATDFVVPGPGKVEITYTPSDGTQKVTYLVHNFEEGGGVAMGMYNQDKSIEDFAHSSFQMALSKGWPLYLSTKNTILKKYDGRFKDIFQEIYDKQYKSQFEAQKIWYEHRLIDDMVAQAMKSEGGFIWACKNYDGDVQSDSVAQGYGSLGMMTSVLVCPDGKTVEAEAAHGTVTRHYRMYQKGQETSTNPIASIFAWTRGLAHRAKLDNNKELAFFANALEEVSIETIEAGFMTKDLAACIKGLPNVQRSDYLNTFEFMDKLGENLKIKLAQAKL
#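 IDH1-R132H (0.5 ug/mL dispensed) in pH 7.5 Tris buffer was preincubated 30 min with compound, then given a substrate mix of 0.016 mM NADPH and 2 mM alpha-KG for 80 min at room temperature; remaining NADPH was read by diaphorase/resazurin fluorescence.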
# ATXN viability = reduces viability in counter-screen for ATXN expression inhibitors | S2 cells (HEK-293 line with an ATXN2-luciferase reporter) viability, CellTiter-Fluor protease fluorescence, 24 h | Potency, µM (top dose mostly 56.7 µM), hits mostly cytotoxic | 400,000 compounds, 0.49% hits; note: potency is the fitted concentration of half-maximal effect; nearly all actives have a fitted effect of over 40% in size
# ATXN2 expr inh = inhibitors of ATXN2 expression | HEK-293 ATXN2-luciferase reporter, luminescence, 24 h | Potency, µM (titrated, usually from 57 µM), without a hit: top-dose activity change, negative = inhibition, most hits filed as inhibitors | 360,000 compounds, 0.72% hits | AID 1745845; note: potency is the fitted concentration of half-maximal effect; % is set by controls: 0 for no effect and ±100 for the full control effect; nearly all actives have a fitted effect of over 55% in size
#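 ATXN2-luciferase reporter cells (luciferase flanked by upstream and downstream ATXN2 gene portions) were treated 24 h at 37 °C with compounds at up to 57 uM. SteadyGlo luminescence gave expression; GF-AFC fluorescence gave viability.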
# TGFb inhibitor = inhibitors of TGF-b signaling; HepG2 CAGA-GFP TGF-b/SMAD3 reporter, GFP fluorescence, 18 h; TGF-beta stimulated, 500 pg/mL final; Potency, µM (doses to about 46.1 µM), for inactives: at the highest dose activity, negative = inhibition, actives largely listed as inhibitors; 410,000 compounds, 1.2% hits; AID 588855; note: potency is the fitted concentration of half-maximal effect; % is set by controls: 0 for no effect and ±100 for the full control effect; nearly all actives have a fitted effect of over 65% in size
#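 Smad-responsive CAGA-GFP expression was quantified in HEPG2 cells exposed to compounds and 500 pg/mL final TGF-beta for 18 h at 37 degrees C; unstimulated wells defined full inhibition.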
# LDHA inh = inhibitors of human lactate dehydrogenase A. purified LDHA, NADH/diaphorase-resazurin fluorescence; stronger effect = lower value. activity change, % (values are at about 110 or 230 µM). 480,000 compounds, 0.15% hits. AID 1347041; in the data active = activity change below about -30%; inconclusive = mostly about -25% to -30%;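 note: plate controls were DMSO wells for no effect and wells without enzyme for full effect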
#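 Enzyme activity of human lactate dehydrogenase 5 (2 nM; 0.06 mM NADH, 0.2 mM pyruvate, 5 min, RT) is measured via a resazurin/diaphorase fluorescence readout of residual NADH.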
# HepG2 tox = counter-screen for TGF-b inhibitors: cytotoxicity in HepG2 cells; HepG2 CAGA-GFP viability, ATP luminescence, 18 h; Potency, µM (top dose mostly 46.1 µM), inactives show at the highest dose activity change, negative = cytotoxicity, usual class: cytotoxic; 410,000 compounds, 0.76% hits; AID 588856; note: potency is the fitted concentration of half-maximal effect
#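 CellTiter-Glo luminescence gave cytotoxicity after 18 hours at 37 degrees C. The cells were HepG2 CAGA-GFP in 1% FBS DMEM, stimulated with 500 pg/mL TGF-beta after compound addition. %Activity was normalised to no-cell wells (complete cell-killing) and DMSO (no toxicity), and curves were fitted and classified.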
# Starred values were filed as active, the others as inactive; i = inactive; ? = inconclusive; . = no result given; [ ] = remark or other dose. Unless noted, calls come from the whole dose curve; as a rule, active = well fitted curve in the direction sought with a large enough effect; inconclusive = small, poorly fitted or top-dose-only effect, or another doubt; inactive = no such curve, though single readings can be large; an effect the other way counts as inactive or inconclusive.
SMILES,IDH1 R132H inh,ATXN viability,ATXN2 expr inh,TGFb inhibitor,LDHA inh,HepG2 tox
COc1ccc(NC2CCCN(C(=O)c3ccc(C(C)=O)s3)C2)cc1 (centres undefined),0.0%,i,-15.3%,4.2%,3.9,4.3%
C=CCc1cccc(CNc2nc3ccccc3n2C(C)C)c1O,-3.5%,?,31.6µM*,12.6µM*,-3.5,-43.7%
Cc1cccc(NCc2nc3ccccc3n2CCOc2ccccc2C)c1,6.0%,?,?,11.2µM*,2.8,-47.4%
Cc1csc(NC(=O)COCC(=O)O)c1-c1nc2ccccc2s1,15.2%,i,?,-0.1%,-16.3,-0.7%
NS(=O)(=O)c1ccc(CCNC(=O)c2ccc3c(c2)N(Cc2ccccc2)CCS3)cc1,0.3%,i,5.0%,2.5%,0.2,1.4%
Nc1cc(Sc2ccccn2)cc([N+](=O)[O-])c1,.,.,.,.,10.8,.
Nc1ccc(Oc2cccc(Oc3ccc(N)cc3)c2)cc1,-9.5%,i,1.78µM*,-17.8%,-0.6,-22.5%
Cc1ccc(NC(=O)COC(=O)COc2cccc3c2OC(C)(C)C3)cc1S(=O)(=O)N1CCOCC1,5.8%,i,9.0%,6.2%,-4.5,-14.0%
O=c1c2c3nc4ccccc4nc3n(Cc3ccccc3)c2ncn1Cc1ccco1,3.8%,i,-10.3%,?,-9.5,-16.0%
COc1ccc(NC(=O)CN2C(=O)COc3ccc(S(=O)(=O)N4CCCCC4)cc32)cc1Cl,-1.1%,.,.,?,-2.6,-14.4%
CCN1CCN(c2oc(-c3cccs3)nc2C#N)CC1,.,.,.,.,-31.2*,.
CC(C)(C)c1ccc(OCC(O)CN(CCO)CC(O)Cn2ccc3ccccc32)cc1 (centres undefined),-7.7%,i,-18.0%,11.2µM*,-1.1,-73.6%
CCCCC(=O)Nc1nn(C)c2nc3c(C)cccc3cc12,-0.1%,i,-1.8%,10.2%,-5.2,-1.6%
CCOc1ccc(NC(=O)N2CCC(CN3CCCCCC3)CC2)cc1,-8.6%,.,.,2.6%,-5.3,0.2%
Cc1ccc(C(=O)N/N=C/c2ccc([N+](=O)[O-])s2)cc1,11.9%,i,2.24µM*,?,-35.0*,-29.1%
CC(C)C[C@H]1CN=C(Nc2ccccc2)N1CCCC1CCCC1,7.1%,?,?,?,-5.2,-99.3%
CCOC(=O)c1c(-c2ccc(C)o2)csc1NC(=O)CN1CCCCC1,-1.0%,i,8.0%,?,2.1,7.5%
O=C(N/N=C/c1ccc([N+](=O)[O-])s1)c1ccncc1,-7.7%,i,?,?,6.9,12.6µM*
CS(=O)(=O)c1ccc(-c2sc3ccccc3c2C#CCCO)cc1,12.3%,?,?,11.2µM*,0.9,-32.8%
CCN(CC)CCNc1cc(C)nc2c1C(=O)C(=O)C=C2N1CCCCC1,4.1%,14.1µM*,.,6.31µM*,14.0,-29.7%
O=[N+]([O-])c1ccc2[nH]c3c(c2c1)CCC/C3=N\O,.,.,.,.,-1.3,.
Cc1cccc(NS(=O)(=O)c2ccc(Br)s2)n1,0.6%,i,0.6%,-18.3%,0.2,0.4%
Cc1cc(Cl)ccc1-c1cc2nc(NCCCN(C)C)n(C)c(=O)c2s1,.,?,31.6µM*,?,-5.6,14.1µM*
CCOC(=O)C1=C(Cn2cnc3ccccc32)NC(=O)NC1c1cc(C)ccc1C (centres undefined),0.1%,31.6µM*,?,?,1.6,-26.6%
CCCCCCc1ccc(C(=O)Oc2ccc(Cl)cc2)cc1,.,.,.,.,4.2,.
SMILES,IDH1 R132H inh,ATXN viability,ATXN2 expr inh,TGFb inhibitor,LDHA inh,HepG2 tox
COC(=O)Cn1c(Br)nc2c1c(=O)n(C)c(=O)n2C,.,.,.,.,-35.3*,.
COc1ccc2sc(-c3ccccc3OC)c(-c3ccc(OCCN(C)C)cc3)c2c1,-2.7%,.,?,15.8µM*,-0.2,15.8µM*
Cc1cc(=O)oc2cc(OCC(=O)N3CC[C@@]4(O)CCCC[C@H]4C3)ccc12,2.9%,i,3.3%,-1.1%,-3.4,3.4%
Cc1ccc2c(c1)-c1nc(-c3ccc4c(c3)NC(=O)CO4)cc(-c3ccccc3)c1CO2,-14.3%,i,3.4%,-0.2%,-2.9,6.5%
CCc1ccc(NC(=O)c2ccc(F)c(S(=O)(=O)NCC3COc4ccccc4O3)c2)cc1 (centres undefined),-3.9%,?,?,11.2µM*,-2.2,-44.9%
COc1cccc(CNc2nc3cc(-c4cccc(Cl)c4)sc3c(=O)n2C)c1OC,.,i,-0.2%,?,1.3,-21.8%
CCc1ccc(C(=O)COC(=O)CNC(=O)c2cccs2)cc1,-3.9%,i,2.1%,2.5%,-2.5,-12.5%
O=C1c2ccccc2C(=O)N1Cc1ccccc1F,4.3%,i,8.2%,9.4%,-1.0,-4.9%
CCOC(=O)c1ccc(NC(=O)CC(c2ccc(OC)c(OC)c2)N2Cc3ccccc3C2=O)cc1 (centres undefined),.,.,.,.,7.7,.
COc1cccc(C(=O)N/N=C(/c2ccccc2)c2ccccn2)c1,2.8%,10µM*,3.98µM*,?,-5.6,-32.7%
O=C(N/N=C\C=C\c1ccc2c(c1)OCO2)c1cccnc1,4.0%,i,.,-0.6%,4.1,-10.7%
Cc1nc(-c2nc(-c3c(C(=O)NNC(=O)Nc4ccccc4)noc3C)cs2)cs1,-3.6%,i,-6.1%,7.2%,-4.1,-3.1%
Clc1cccc(Cc2c(-c3ccco3)nc3ccc(Cl)cn23)c1,.,.,?,17.8µM*,-4.9,-113.1%
CCOc1ccc2nc3cc(N)ccc3c(N)c2c1,.,?,12.6µM*,.,.,.
CC(NC(=O)CCl)c1ccc(Cl)c(Cl)c1 (centres undefined),11.1%,?,?,?,-5.3,17.8µM*
O=C(Nc1cc(C(F)(F)F)cc(C(F)(F)F)c1)c1cc(Cl)ccc1O,.,.,0.863µM*,.,.,.
CCc1nc2ccc(C(=O)Nc3ccc(OC)c(OC)c3)cn2c1N(C)CCC(C)C,.,.,?,14.1µM*,0.9,20µM*
Cc1ccc(C2=NNC(=Nc3ccc(F)cc3)SC2)cc1,?,i,24.9%,0.0%,-5.5,-10.4%
CCCCCc1cc(=O)oc2c(C(CCN3CCCC3)c3cc(OC)c(OC)c(OC)c3)c(OC)cc(OC)c12 (centres undefined),12.0%,.,?,?,1.3,15.8µM*
O=C(Nc1cccc(C(F)(F)F)c1)Nc1ccc2snnc2c1,0.5%,i,?,7.08µM*,-0.2,-56.8%
